# From the supplement of paper PMC13172266
# Where a name gives a salt, the structure may show the parent alone.
# Experiments:
# Experiment in all cases: cell proliferation relative to vehicle (% of vehicle); higher = less growth inhibition
# Conditions in all cases: 72 h
# [1] = system: U2932 TK216-resistant clone 2
# Procedure, shortened: (§1)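 Parental U2932 cells (ABC-DLBCL) and two clones made resistant to an ETS-targeting agent by almost a year of repeated exposure were treated for 72 h with 348 targeted inhibitors at 500 nM or 50 nM. MTT was then applied for 4 h, the reaction was stopped with 25% SDS, and absorbance was measured on a Cytation 3. Values express proliferation as percent of proliferating cells compared with DMSO vehicle.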
# [2] = system: U2932 TK216-resistant clone 3
# Procedure, shortened: as §1
# [3] = system: U2932 parental
# Procedure, shortened: as §1
Compound,cell proliferation ([1]; 50 nM),cell proliferation ([1]; 500 nM),cell proliferation ([2]; 50 nM),cell proliferation ([2]; 500 nM),cell proliferation ([3]; 50 nM),cell proliferation ([3]; 500 nM)
O=C(NOCC1CC1)c1ccc(F)c(F)c1Nc1ccc(I)cc1Cl,102,90.6,98.5,90.8,96.2,95.7
NC(=O)c1cccc2cn(-c3ccc([C@@H]4CCCNC4)cc3)nc12 [MK-4827(Niraparib) tosylate],103,91.7,109,103,92.5,97.1
N#Cc1c(Oc2ccc(F)c(NC(=O)Cc3cccc(C(F)(F)F)c3)c2)ccc2nc(NC(=O)C3CC3)sc12,104,92.8,107,103,95.9,98.6
Clc1ccc(Nc2nnc(Cc3ccncc3)c3ccccc23)cc1 [Vatalanib (PTK787) 2HCl],109,99.8,108,113,93.1,102
O=C(Nc1ccc(OC(F)(F)F)cc1)c1sccc1NCc1ccnc2ccccc12,105,101,105,109,100,98.9
O=C1CCC(N2C(=O)c3ccccc3C2=O)C(=O)N1 (stereo unspecified) [Thalidomide],105,106,104,101,103,101
COc1cccc(-c2cc(F)ccc2C2Cc3nc(N)nc(C)c3C(=O)N2)n1 (stereo unspecified),6.3,4.81,22.6,18.7,7.13,6.37
NC(=O)c1ncn([C@@H]2O[C@H](CO)[C@@H](O)[C@H]2O)c1O [Mizoribine],104,108,100,99.7,104,102
O=C(Nc1cc(C(F)(F)F)cc(C(F)(F)F)c1)c1cc(Cl)ccc1O,103,104,109,102,102,101
"Cc1cc(Nc2cc(N3CCN(C)CC3)nc(Sc3ccc(NC(=O)C4CC4)cc3)n2)n[nH]1 [VX-680 (Tozasertib, MK-0457)]",91.1,79.9,72.2,69,64.5,57.8
COc1cc2ncnc(Oc3ccc(CC(=O)Nc4cnn(C(C)C)c4)cc3)c2cc1OC,100,104,104,98.5,97.7,95.7
Cc1nnc(C(C)C)n1C1C[C@H]2CC[C@@H](C1)N2CC[C@H](NC(=O)C1CCC(F)(F)CC1)c1ccccc1 (stereo in doubt) [Maraviroc],107,99.6,96,101,88,89.6
O=c1[nH]nc(Sc2ncc([N+](=O)[O-])s2)n1-c1ccc2c(c1)OCCO2,98.1,94.6,102,97.9,100,99.3
"CC[C@H](Nc1ncnc2[nH]cnc12)c1nc2cccc(F)c2c(=O)n1-c1ccccc1 [CAL-101 (Idelalisib, GS-1101)]",103,109,97.8,99.3,92.6,96.6
CN(c1ncccc1CNc1nc(Nc2ccc3c(c2)CC(=O)N3)ncc1C(F)(F)F)S(C)(=O)=O,95.6,91.2,99.2,95.2,96.9,87.2
CCN(CC)CCNC(=O)c1c(C)[nH]c(/C=C2\C(=O)Nc3ccc(F)cc32)c1C [Sunitinib Malate],107,94.6,99.4,92.6,101,104
Oc1nc(-c2ccc(C(F)(F)F)cc2)nc2c1CSCC2,90.3,108,111,95.1,99.3,98.2
CN(C)CCOc1ccc(-c2nc(-c3ccncc3)c(-c3ccc4c(c3)CC/C4=N\O)[nH]2)cc1,93.3,89.5,96.6,97.4,93.3,94.8

Compound,cell proliferation ([1]; 50 nM),cell proliferation ([1]; 500 nM),cell proliferation ([2]; 50 nM),cell proliferation ([2]; 500 nM),cell proliferation ([3]; 50 nM),cell proliferation ([3]; 500 nM)
"CCCS(=O)(=O)Nc1ccc(F)c(C(=O)c2c[nH]c3ncc(-c4ccc(Cl)cc4)cc23)c1F [Vemurafenib (PLX4032, RG7204)]",106,110,101,108,101,100
CNc1nc(Nc2cn(C(C)(C)C#N)nc2C)ncc1C(F)(F)F,101,96.4,101,95.2,100,98.2
Cn1cc(-c2ccc3nnc(C(F)(F)c4ccc5ncccc5c4)n3n2)cn1,102,103,106,113,99.8,99.2
C#Cc1cccc(Nc2ncnc3cc(OC)c(OCCCCCCC(=O)NO)cc23)c1,93.7,43.4,96.3,52.5,89.5,43.9
NC(=O)Nc1sc(-c2ccc(F)cc2)cc1C(N)=O,109,92.7,106,102,104,99.5
CCOc1cc(C(=O)N2CCC(N3CCN(C)CC3)CC2)ccc1Nc1ncc2c(n1)N(C1CCCC1)c1ccccc1C(=O)N2C,95,74.3,95.4,65.4,94.8,75.5
O=C(O)c1ccc(Nc2ncc3c(n2)-c2ccc(Cl)cc2C(c2c(F)cccc2F)=NC3)cc1,104,80.2,112,86.2,99.6,65.5
O=C(NC[C@H](O)CO)c1ccncc1Nc1ccc(I)cc1F,91,88.5,95.7,94.7,92.2,89.5
CC1(C)CCC(c2ccc(Cl)cc2)=C(CN2CCN(c3ccc(C(=O)NS(=O)(=O)c4ccc(N[C@H](CCN5CCOCC5)CSc5ccccc5)c(S(=O)(=O)C(F)(F)F)c4)cc3)CC2)C1 [ABT-263 (Navitoclax)],100,62.4,99.4,64.2,91.5,86.6
C[C@@H](Nc1cc(F)cc(F)c1)c1cc(C(=O)N(C)C)cc2c(=O)cc(N3CCOCC3)oc12,111,83.1,99.4,84.5,99.9,90.3
N#CC[C@H](C1CCCC1)n1cc(-c2ncnc3[nH]ccc23)cn1,100,95.4,103,108,96.7,96.5
Cc1csc(-c2nnc(Nc3ccc(Oc4ncccc4-c4ccnc(N)n4)cc3)c3ccccc23)c1,88,99.7,80.5,78,66.9,61.8
Cc1cc(C(C)Nc2ccccc2)c2nc(N3CCOCC3)cc(=O)n2c1 (stereo unspecified),103,101,105,98.3,102,92.9
Oc1cccc(-c2nc(N3CCOCC3)c3oc4ncccc4c3n2)c1,97.4,45.4,94.2,46.3,92.1,48
COc1cc(Nc2nc3ccccc3nc2NS(=O)(=O)c2ccc(NC(=O)c3ccc(C)c(OC)c3)cc2)cc(OC)c1,98.5,106,104,103,105,104
C=CC(=O)N1CCC[C@@H](n2nc(-c3ccc(Oc4ccccc4)cc3)c3c(N)ncnc32)C1,–,–,–,–,76,70.9
CC#CC(=O)N1CCC[C@H]1c1nc(-c2ccc(C(=O)Nc3ccccn3)cc2)c2c(N)nccn12,70,64.8,75.8,72.9,77.4,75.6
